Cycloheximide cs: counter-screen for Shiga toxin inhibitors: cycloheximide protein synthesis inhibition | max response, % | 300,000 compounds, 12% hits | cell reporter, cycloheximide protein synthesis inhibition counterscreen; in the data active means max response mostly above about 13%, no sharp cut-off; inactive means mostly below about 14%; further: read at 38.3 µM for the half of the compounds with a filed dose; 0% is about no effect
LASV entry inh: inhibitors of Lassa virus binding or cell entry; 300,000 compounds, 1.2% hits; AID 540256; Potency, µM (highest dose often 37.9 µM), for the others: top-dose activity change, negative = inhibition, hits mostly inhibitors; Lassa virus pseudotype entry inhibition, cell reporter; calls by dose curve; tested in HEK293 cells; further: potency means the concentration at half of the fitted maximal effect; on the % scale 0 is the no-effect control and ±100 the full control effect; nearly all actives have a fitted effect of over 50% in size
Shiga inhibitor: Shiga toxin inhibition; AID 2315; 290,000 compounds, 9.2% hits; inhibition, % at 38.7 µM; Vero cells, Shiga toxin protein synthesis inhibition reporter; in the data active means inhibition mostly above about 28%, no sharp cut-off; inactive means mostly below about 43%; further: 0% is about no effect
MARV entry inh: inhibitors of Marburg virus binding or cell entry; Marburg virus pseudotyped entry inhibition, cell reporter; Potency, µM (series often up to 37.8 µM), without a hit: at the highest dose activity change, negative = inhibition, hits mostly inhibitors; 300,000 compounds, 1.8% hits; AID 540276; calls by dose curve; tested in HEK293 cells; further: potency means the concentration at half of the fitted maximal effect; on the % scale 0 is the no-effect control and ±100 the full control effect
Starred values were filed as active, the others as inactive; ? = inconclusive; . = no result shown; [ ] = remark or other dose. Most compounds without a hit are left out; they make up all but 12% or so of the library.

SMILES	Cycloheximide cs	LASV entry inh	Shiga inhibitor	MARV entry inh
CC(=O)c1ccc(NC(=O)c2nc(-c3ccccc3)n(-c3ccc(C)cc3)n2)cc1	.	7%[46.1 µM]	.	4%[46.1 µM]
CCN(CC(=O)Nc1cccc(OC)c1)CC(=O)Nc1ccc(Br)c(C)c1	-3	.	3	.
c1ccc(CNc2nc(-c3cccnc3)nc3ccccc23)cc1	-2	.	-6	.
CCCC(=O)NC(c1ccc(OC)cc1)c1ccc2cccnc2c1O (stereo not drawn)	-2	?	-1	?
O=C(Cc1ccccc1)Nc1nccs1	-1	.	5	.
CC(C)c1c(C(=O)N/N=C/c2ccc3c(c2)OCO3)nnn1-c1nonc1N	8	.	-4	.
COC(=O)c1ccc(N2C(=O)C3CC=CC(C)C3C2=O)cc1 (stereo not drawn)	9	-9%	2	-6%[14.2 µM]
Cc1csc(NC(=O)c2ccc(Cl)nc2)n1	47*	.	57*	.
COC(=O)C1CCN(c2nc3ccccc3nc2[C@@H](C#N)C(=O)NCCc2ccccc2)CC1	.	.	.	0%
O=C(CSc1ccc(-c2ccccn2)nn1)N1CCc2ccccc21	19	19%	42*	25%[46.1 µM]
O=C(CSc1cn(Cc2ccccc2)c2ccccc12)Nc1nccs1	37*	.	76*	.
CCC1=NN(C(=O)c2ccccc2O)C(O)(c2ccccc2)C1 (stereo not drawn)	31*	.	77*	.
COc1ccc(C(=O)c2cn(Cc3ccccc3F)c3ccc(F)cc3c2=O)cc1	.	?	.	-5%[46.1 µM]
CC1CCCN(c2ccc3nc4ccccc4c(=O)n3n2)C1 (stereo not drawn)	2	.	13	?
O=C(NC(Cc1ccccc1)C(=O)O)/C(=C/c1cccc([N+](=O)[O-])c1)NC(=O)c1cccc(Br)c1 (stereo not drawn)	-5	3%[46.1 µM]	21	1%[46.1 µM]
CC(C)(C)c1ccc(OCc2ccc(C(=O)N/N=C3\CC4CC=CC34)cc2)cc1 (stereo not drawn)	17*	-19%	17	0%
CSc1ccccc1C(=O)Nc1ccc(C)c(C)c1	42*	?	91*	8%
O=C(Nc1ccc2c(c1)OCCO2)c1cccc2nc3ccccc3nc12	1	-29%	14	?
CCc1cc2c(=O)n(CC(=O)NCCc3ccc(OC)c(OC)c3)cnc2s1	0	-8%[46.1 µM]	-13	-11%[46.1 µM]
Cc1ccc(-c2nnc(Cc3ccc(Cl)cc3)o2)cc1	29	.	39	.
COc1ccc(-c2noc(N3CCC(C(=O)NCCCN4CCCCC4)CC3)n2)cc1	3	.	20*	.
O=c1c(Cl)c(Cl)cnn1Cc1ccccc1Cl	-13	13µM*	-26	6.5µM*
CCOC(=O)c1ccc2c(c1)N(CC(=O)N1CCCC1)C(=O)C(C)(C)O2	-8	1%	-44	-5%
COc1ccc2c(n1)Sc1nc3ccccc3nc1N2	56*	-7%[46.1 µM]	75*	?
Nc1nnc(/C=C/c2ccccc2Cl)s1	36*	?	47*	7.1µM*
SMILES	Cycloheximide cs	LASV entry inh	Shiga inhibitor	MARV entry inh
CC(=O)Oc1ccc(Oc2ccc(-c3noc(C)n3)cc2)cc1	32*	3%	83*	-7%
COC(=O)c1c(-c2cccs2)csc1NC(=O)c1ccc(C(C)C)cc1	.	-7%[46.1 µM]	.	9%[46.1 µM]
CC(C)(C)c1ccc(C(=O)NC(=S)Nn2cnnc2)cc1	19*	?	120*	?
COc1c(O)cc2c(c1O)C(=O)CC(c1ccccc1)O2 (stereo not drawn)	44*	.	71*	.
C=CCOC(=O)/C(=C\c1cccc2ccccc12)NC(=O)c1ccccc1	36*	8%	22	-1%
Cc1cc(C)c(C#N)c(SCc2nc3ccccc3[nH]2)n1	36*	?	94*	-12%
COC(=O)c1ccccc1NC(=O)[C@H]1COc2ccccc2O1	.	.	.	-32%
CC(=O)c1cccc(NC(=S)NC(=O)c2ccccc2C)c1	-3	9%	-17	0%
CCN(CC(=O)Nc1ccc(OC)cc1)C(=O)c1ccc2c(c1)NC(=O)CS2	.	11%	.	16%[46.1 µM]
O=C(O)c1c[nH]c2ccc([N+](=O)[O-])cc2c1=O	.	0%[46.1 µM]	.	12%[46.1 µM]
CC(=O)[C@@H]1[C@@H]2C(=O)N(C3CCCCC3)C(=O)[C@@H]2C2c3ccccc3C=CN21 (stereo partly drawn)	9	.	19	.
Cc1nn(C)c(C)c1NC(=S)Nc1ccc(S(=O)(=O)Nc2ncccn2)cc1	-1	15%	-4	10%
Cc1cn2c(=O)cc(COc3cccc(NC(=O)c4ccccc4Cl)c3)nc2s1	.	6%[46.1 µM]	.	-1%[46.1 µM]
COc1ccc2nc(NC3=NCCC3)sc2c1	53*	-5%	153*	?
Brc1ccccc1-n1nnc(-c2cccnc2)n1	29*	.	33	.
CCOc1ccc(NC(=O)CN2C(=O)C3CC=CCC3C2=O)cc1 (stereo not drawn)	27*	8%	62	9%
N#Cc1c(SCC(=O)Nc2ccccc2)nsc1SCC(=O)Nc1ccccc1	0	4%[46.1 µM]	-8	?
O=S(=O)(c1cccc(C(F)(F)F)c1)N1CCN(c2nc(-c3cccs3)nc3cc(Cl)ccc23)CC1	-5	.	2	.
CCC(=O)Nc1ccc(NC(=O)c2ccccc2Cl)nc1	21*	9%	26	2%
Cn1ccnc1SCC(=O)N1CCc2ccccc21	31*	.	79*	.
COc1cccc(/C=N/NC(=O)c2cccs2)c1	47*	?	127*	?
O=C(Nc1ccc2c(c1)OCCO2)c1ccco1	40*	?	112*	?
O=C(CNCc1ccccc1Cl)Nc1ccc2c(c1)OCCO2	45*	.	87*	.
O=C(CC12CCC(CC1)C2)NCc1ccc2c(c1)OCO2	26*	10%	44*	-1%
N#C/C(=C\c1ccccc1)C(=O)NC1CC1	8	.	5	.
SMILES	Cycloheximide cs	LASV entry inh	Shiga inhibitor	MARV entry inh
O=c1[nH][nH]c(=O)c2c(NS(=O)(=O)c3ccccc3)cccc12	36*	?	62*	25%[46.1 µM]
O=C1c2ccccc2C(Nc2ccccc2)N1c1ccc(Cl)cn1 (stereo not drawn)	71*	.	169*	.
Nc1c(-c2ccc(Cl)cc2)cnc2c(-c3ccccc3)cnn12	36*	?	89*	?
CCOC(=O)c1cc(C#N)c(N2CCN(C)CC2)nc1-c1ccccc1	-3	2%[46.1 µM]	-8	-13%[46.1 µM]
CC(C)C(=O)Nc1cccc(NC(=S)NC(=O)c2ccccc2Cl)c1	25*	-4%	14	?
O=[N+]([O-])c1ccc(CSc2ccccn2)cc1	39*	27%	48	21%
Cc1cc(NC(=O)C(=O)c2cn(C)c3ccccc23)no1	18*	-17%	42	?
CN(c1ccc(C(=O)Nc2ccccc2C(=O)N2CCCC2)cc1)S(C)(=O)=O	-2	-1%	10	0%
COc1ccc(CN2CCN(C3CCC3)CC2CCO)c(F)c1 (stereo not drawn)	10	.	-8	.
Cc1cc(C)c(C)c(S(=O)(=O)NC(C)C(=O)O)c1C (stereo not drawn)	-2	.	-9	.
CN(C)/C=N/c1c(C#N)cnn1-c1ncnc2sc(-c3ccccc3)cc12	-6	11µM*	-16	?
CCNC(=S)N/N=C/c1sccc1C	6	.	34*	.
CCCC(=O)Nc1nc(C)c(-c2csc(Nc3ccccc3C)n2)s1	8	.	-14	.
COc1ccc(-c2nc3ccccc3n2OCC(=O)O)cc1	21*	-6%	25	1%[46.1 µM]
CCOc1ccccc1/C=C/c1nc2ccccc2[nH]c1=O	13*	-28%[46.1 µM]	17	?
Cc1cccc(C)c1NC(=O)CSc1nc(C)c(CC(=O)c2ccc(Br)cc2)c(C)c1C#N	-3	18µM*	-1	?
C/C(=N/NC(=O)c1ccoc1C)c1cccc(NC(=O)C2CC2)c1	63*	-20%	73*	?

Screening data deposited in PubChem by National Center for Advancing Translational Sciences (NCATS).
